# Reference: PubChem BioAssay (NCATS)
# Records with an inconclusive call do not appear. Entries that show only a call come without a potency. Active and inactive are the calls of the source. The call rests on the fitted dose curve; in most records, active means well fitted curve in the direction sought with a large enough effect; inconclusive means small, poorly fitted or top-dose-only effect, or another doubt; inactive means no such curve, though single readings can be large; an effect the other way counts as inactive or inconclusive.
# Assays:
# [1] = target: Aldehyde dehydrogenase, mitochondrial (Homo sapiens) (UniProt P05091); test: qHTS for Inhibitors of the Aldehyde Dehydrogenase Family (ALDH2) Primary screen (AID 2061308); further: nearly all actives have a fitted effect of over 55% in size
# [2] = target: Retinaldehyde dehydrogenase 3 (Homo sapiens) (UniProt P47895); test: qHTS for Inhibitors of the Aldehyde Dehydrogenase Family (ALDH1A3) Primary screen (AID 2061315)
SMILES,Potency [1],Potency [2]
Cc1cccc(-n2cnc3cc(C(=O)NC4CCCC4)ccc32)c1,inactive,inactive
COc1ccc(NC(=O)c2cnn3c(C)cc(C)nc23)cc1,inactive,inactive
NC(=O)c1ccc(Cc2c(-c3cccc(-c4ccccc4)c3)[nH]n(-c3nc(C(=O)O)cs3)c2=O)cc1,inactive,inactive
Cc1cc(Nc2c(Nc3nnc(-c4ccncc4)s3)c(=O)c2=O)ccc1Cl,inactive,inactive
CCN(CC)CCCCn1c(-c2ccccc2)nc2c(N3CCOCC3)nc(C)nc21,inactive,inactive
O=C(Nc1ccc(S(=O)(=O)Nc2nccs2)cc1)c1ccnc2ccccc12,inactive,inactive
O=C1CCc2cc(S(=O)(=O)Nc3ccc(Cl)c(Cl)c3)ccc2N1,inactive,inactive
Cc1ccc(-c2cc(C(=O)Nc3ccncc3)c3ccccc3n2)cc1C,inactive,inactive
O=C1CCc2cc(S(=O)(=O)Nc3ccc(-c4ccccc4)cc3)ccc2N1,inactive,inactive
Cc1cc2c(s1)c1cnn(Cc3ccc(F)c(Cl)c3)c(=O)c1n2C,inactive,inactive
Cc1cc(NC(=O)Nc2nnc(-c3ccncc3)s2)ccc1F,inactive,inactive
COC(=O)c1ccc(O)c2ncc(N(C)C)cc12,inactive,inactive
O=[S+]([O-])(c1ccc2c(c1)OCCO2)N1CCN([S+](=O)([O-])c2c(F)cc(O)cc2F)CC1,inactive,inactive
COc1ccc(C(=O)Nc2ccc(-c3nc4ccccc4[nH]3)cc2)cc1Br,inactive,inactive
C=C1C[C@]23C[C@@]1(O)CC[C@H]2[C@@]12C=C[C@H](O)[C@@](C)(C(=O)O1)[C@H]2[C@@H]3C(=O)O,inactive,inactive
